Screening results as filed in PubChem BioAssay.
Compounds with a hit are over-represented: about 2.1% of the library has one in this group of screens.
PAX8 inh HTS: inhibitors of PAX8-driven TPO luciferase reporter, primary screen, RMG-I cells, single concentration; AID 652154, 2013; SteadyGlo, 24 h; 360,000 compounds, 1.2% hits; inhibition, % at 12.6 µM;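 active = mean replicate inhibition at least 60% with every replicate also reaching 60%; inconclusive = only one of the two criteria is met; inactive = mean below 60% and not all replicates reaching 60%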;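 also: luciferase light reporting Pax8 driven TPO promoter activity; plate controls were median of neutral control wells for no effect and mitoxantrone controls for full effect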
aSyn 5UTR inh: MLPCN primary screen, SNCA 5' untranslated region | alpha-synuclein 5'UTR reporter, inhibitor activity | inhibition, % (tested at 7.5 µM) | 300,000 compounds, 0.82% hits | AID 1813, 2009; in the data active = inhibition above about 60%; inconclusive = no clear call, values can overlap the other calls;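 also: H4 neuroglioblastoma cells stably carrying SNCA 5'UTR luciferase fusion; 0% = DMSO wells and 100% = positive control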
MITF TRPM1 inh: inhibitors of MITF-dependent TRPM1 promoter reporter, primary screen, cell-based, SK-MEL-5, single point, luciferase; SK-MEL-5 TRPM1 promoter luciferase, 24 h; inhibition, % at 12.5 µM; 330,000 compounds, 0.83% hits;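 active = mean inhibition across replicates of 60% or more, whatever share of single replicates reaches that level; inconclusive = some that reach 60%, reason not given; inactive = mean inhibition across replicates below 60%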
Shn3 3UTR inh: reduction of Shn3 3'UTR firefly luciferase signal, primary screen, Schnurri-3 inhibitor project, cell-based, Clone20 osteoblasts, set 2; Clone20 osteoblast Shn3 3'UTR firefly luciferase, 24 h; inhibition, % at 12.5 µM; 360,000 compounds, 0.52% hits; AID 588674, 2011;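 active = mean inhibition of at least 75% with every replicate also reaching 75%; inconclusive = mean inhibition at least 75% but some replicate below; inactive = mean inhibition below 75%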;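 also: 0% = median of neutral control wells and 100% = pilot-screen positive control compound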
LMP1 NFkB inh: EBV LMP1-driven NF-kappaB luciferase reporter inhibitors, primary screen, cell-based, luminescence, single point; LMP1-induced NF-kappaB luciferase reporter cells; inhibition, % at 12.5 µM; 350,000 compounds, 0.69% hits; AID 504558, 2011; in the data active = inhibition above about 41%; inconclusive = no clear call, values can overlap the other calls;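 also: 0% = neutral control wells and 100% = reference inhibitor control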
* = called active by the depositor; ? = inconclusive; . = not tested or not shown.

SMILES	PAX8 inh HTS	aSyn 5UTR inh	MITF TRPM1 inh	Shn3 3UTR inh	LMP1 NFkB inh
COc1ccc2oc(-c3ccc(NC(=O)c4ccc(N5CCOCC5)c([N+](=O)[O-])c4)cc3)nc2c1	.	-25	3	8	-22
CC(C)C(=O)NNC(=O)c1ccccn1	-15	2	-3	6	-3
C[C@@H]1CN([C@H](C)CO)C(=O)c2cc(NC(=O)c3ccccc3)ccc2O[C@@H](C)CCCCO[C@H]1CN(C)Cc1ccc(C(F)(F)F)cc1	99*	.	.	.	.
NNC(=O)c1ccc(N2CCc3ccccc32)c([N+](=O)[O-])c1	-18	10	7	-12	-4
Cc1cc(NC(=O)c2ccccc2)c(Cl)cc1N	8	64*	26	12	-5
COc1ccc(CN(C)C[C@@H]2OCCCC[C@@H](C)Oc3ccc(NC(=O)Nc4ccc(F)cc4)cc3C(=O)N([C@H](C)CO)C[C@@H]2C)cc1	1	.	.	.	.
O=C(Cc1cccs1)NCCc1ccc(Cl)cc1	-28	-3	-9	-13	-1
O=C1N/C(=C/c2ccc(N3CCOCC3)o2)C(=O)N1c1cccc(Cl)c1	4	-39	-1	96*	-2
COc1ccc(CC(=O)NNC(=O)c2ccco2)cc1OC	-76	-19	-5	8	-3
CN1c2ccccc2N(C)C1(C)c1ccccc1	92*	-9	17	80	-8
Cc1ccc(-c2nc(N)sc2-c2ccccc2)cc1C	-13	27	-16	-15	-59
CCCS(=O)(=O)c1nnnn1-c1cccc(OC)c1	.	-6	70*	99*	18
Cc1[nH]c(C(=O)N/N=C/c2ccc(N(C)C)cc2)c(C)c1C(=O)N/N=C/c1ccc(N(C)C)cc1	14	-28	-1	1	1
CC1=C(C(=O)N2CCCCCC2)CC(CC(=O)NCc2cccs2)C(=O)N1CCC1=CCCCC1 (configuration not stated)	4	.	.	.	.
Cc1ccc(S(=O)(=O)Nc2ccc3c(c2)C(=O)N([C@@H](C)CO)C[C@@H](C)[C@@H](CN(C)S(=O)(=O)c2ccc(C)cc2)OCCCC[C@@H](C)O3)cc1	66*	.	.	.	.
COc1ccc(CCCC(=O)N/N=C/c2cccc(OC)c2O)cc1C	29	74*	25	?	13
COc1ccc(S(=O)(=O)Nc2ccc3c(c2)C(=O)N([C@H](C)CO)C[C@H](C)[C@H](CN(C)S(=O)(=O)c2ccc(F)cc2)OCCCC[C@@H](C)O3)cc1	0	.	.	.	.
O=C(/C=C/c1ccccc1)c1ccccc1	-81	-105	-22	-54	0
NS(=O)(=O)c1ccc(NC(=O)Nc2ccccc2)cc1	-11	-6	-16	-17	-5
CCc1noc(C)c1C(=O)N(C)CC(=O)Nc1cccc(OC)c1	-16	.	.	-10	68*
C=CCn1c(SCC(=O)N2CCCCC2)nc(O)cc1=O	.	4	-5	0	-3
O=C1NC(=O)/C(=C/c2cccc([N+](=O)[O-])c2)N1	11	11	6	-12	9
COc1ccc(/C=C2\COc3ccccc3C2=O)cc1OC	-15	-28	8	11	2
COc1ccc(C(=O)CSc2nnc(-c3ccccn3)n2Cc2ccco2)cc1	.	-7	-5	0	-21
O=c1c2c3c(sc2n(CCN2CCOCC2)c(=O)n1Cc1ccco1)CCCCC3	.	7	12	10	1
SMILES	PAX8 inh HTS	aSyn 5UTR inh	MITF TRPM1 inh	Shn3 3UTR inh	LMP1 NFkB inh
COc1ccc(CN(C)C[C@H]2OCCCC[C@H](C)Oc3ccc(NC(=O)Nc4ccc(C(F)(F)F)cc4)cc3C(=O)N([C@H](C)CO)C[C@H]2C)cc1	102*	.	.	.	.
C[C@@H]1CN([C@H](C)CO)C(=O)c2cc(NC(=O)C3CCCCC3)ccc2O[C@@H](C)CCCCO[C@H]1CN(C)Cc1ccncc1	8	.	.	.	.
O=S(=O)(Cc1cc(NCc2ccccc2)nc(-c2ccccn2)n1)c1ccccc1	20	8	-10	43	-3
CCN1CCN(C(c2ccc(C(F)(F)F)cc2)c2ccc3cccnc3c2O)CC1 (configuration not stated)	?	25	66*	64	14
C[C@@H]1CN([C@H](C)CO)C(=O)c2cc(NS(=O)(=O)c3ccc(Cl)cc3)ccc2O[C@@H](C)CCCCO[C@@H]1CN(C)S(=O)(=O)c1ccc(Cl)cc1	43	.	.	.	.
COc1cc2c(c(OC)c1OC)-c1ccc(OC)c(=O)cc1[C@@H](N(C)CC#CCO)CC2	77*	87*	47	-6	5
Cc1ccc(C(=O)C=CNNC(=O)c2ccccc2)cc1	0	-29	-25	2	4
